NS1 function inh: inhibitors of influenza NS1 protein function. AID 2326. hit rate 0.4% among 270,000. Potency, µM (highest dose often 46.1 µM), for the others: top-dose activity, positive = more growth; calls by dose curve; note: actives are rising curves; nearly all actives have a fitted effect of over 50% in size
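Compounds were scored for reversing the slow growth caused by influenza A NS1 in S. cerevisiae, measured by optical density at 600 nm. Assay medium contained 2% galactose at pH 6.0; NS1-free yeast of the same strain were the positive control.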
Pf growth 96h: inhibits malaria parasite growth, 96 h; P. falciparum luciferase reporter growth, 96 h; Potency, µM (doses to about 28.7 µM), for the others: top-dose activity change, negative = inhibition, most hits filed as inhibitors; hit rate 6.9% among 320,000; AID 504834; note: % is set by controls: 0 for no effect and ±100 for the full control effect
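Two-generation exposure (96 h) targets delayed-death phenotype. Reporter parasites carrying integrated firefly luciferase, in red cells at 2% hematocrit and 0.05% parasitemia final, kept at 37 C, 5% CO2; luminescence loss indicates inhibition.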
Sm TGR block: blocks Schistosoma mansoni thioredoxin glutathione reductase. hit rate 3% among 360,000. AID 485364. purified TGR, DTNB reduction, TNB absorbance 405 nm. Potency, µM (top dose mostly 114 µM), without a hit: top-dose activity change, negative = inhibition, hits mostly inhibitors. Q962Y6; note: % is set by controls: 0 for no effect and ±100 for the full control effect; nearly all actives have a fitted effect of over 60% in size
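TGR 20 nM + NADPH 100 uM (dispensed conc.), cpd preinc 15 min RT; start with NADPH (500 uM addition) then DTNB (15 mM addition). Kinetic TNB absorbance, 405 nm filter. Four-parameter Hill fit across titration.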
AMA1 RON2 block: disrupts binding of P. falciparum AMA1 to RON2; Potency, µM (top dose mostly 58.2 µM), for inactives: at the top dose activity change, negative = inhibition, most hits filed as inhibitors; hit rate 0.2% among 360,000; AlphaScreen AMA1-biotinylated RON2 peptide binding;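 note: 0% = vehicle wells and -100% = peptide control; nearly all actives have a fitted effect of over 45% in size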
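AMA1 (3D7) with his tag at 25 nM final met compounds first, then biotinylated RON2 peptide at 25 nM; detection used donor plus acceptor beads, 10 µg/mL apiece, read by AlphaScreen after 30 min at room temperature.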
Pf growth 48h: P. falciparum growth inhibition at 48 hours (one generation) | P. falciparum luciferase growth in erythrocytes, 48 h | Potency, µM (doses to about 28.7 µM), inactives show at the top dose activity change, negative = inhibition, usual class: inhibitors | hit rate 5.9% among 310,000 | AID 504832; note: % is set by controls: 0 for no effect and ±100 for the full control effect
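Growth was read as firefly luciferase luminescence after a 48 h, 37 C, 5% CO2 exposure of compounds to reporter-bearing P. falciparum cultures (0.1% parasitemia, 2% hematocrit final) in Albumax-supplemented RPMI 1640.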
* hit, by the source's call; u = inconclusive; x = not tested or not shown; [ ] = another dose, or the depositor's remark. An excerpt weighted towards active compounds, which were near 11% of everything screened. Unless noted, calls come from the whole dose curve; as a rule, active = well fitted curve in the direction sought with a large enough effect; inconclusive = small, poorly fitted or top-dose-only effect, or another doubt; inactive = no such curve, though single readings can be large; an effect the other way counts as inactive or inconclusive. Potency is the fitted concentration of half-maximal effect.

SMILES	NS1 function inh	Pf growth 96h	Sm TGR block	AMA1 RON2 block	Pf growth 48h
Cn1c(SCC(=O)Nc2cccc(F)c2)nc2c(c1=O)SCC2	9%	2.6µM*	2%	9%	u
COc1ccc(-n2nc(C(=O)O)c(=O)n(C)c2=O)cc1	x	x	-12%	x	x
CN1CCN(NC(=O)c2cc(S(=O)(=O)Nc3ccc(Cl)cc3)ccc2Cl)CC1	3%	10%	-35%	22%	4%
COc1cccc2sc(N(CCN(C)C)C(=O)c3ccc4c(c3)CCCC4)nc12	-13%	u	-9%	-28%	10µM*
CC(=O)Oc1cc2c(c3ccccc13)CCC2=O	x	x	x	3%	x
COc1cccc(NC(=O)Nc2ccc(Cc3ccncc3)cc2)c1	-10%	-25%	2%	-5%	4%
CCCCN(Cc1cc2cc(OC)ccc2[nH]c1=O)C(=O)c1ccco1	-6%	u	45µM*	-4%	x
COc1cccc(C(NC(C)=O)c2nc(-c3cc4ccccc4o3)cs2)c1 (centres undefined)	x	x	x	0%	x
N#Cc1ccc(OCc2nnc(SCC(=O)N3CCCc4ccccc43)n2-c2ccccc2)cc1	0%	3.3µM*	0%	-11%	15µM*
N=C1S/C(=C\c2ccc(-c3ccccc3C(=O)O)o2)C(=O)N1c1ccc2c(c1)OCO2	x	u	-29%	-14%	16%
O=C(CN(Cc1ccco1)C(=O)CNS(=O)(=O)c1ccc(F)cc1)NCc1ccco1	5%	u	0%	6%	12%
CCCOc1cccc(-c2nn(-c3ccccc3)cc2/C=C(\C#N)C(=O)NCCCn2ccnc2)c1	18%	10µM*	7%	29%	2.1µM*
O=C(C1CCC1)N1CCc2cc(S(=O)(=O)N3CCN(c4ccccn4)CC3)ccc21	-14%	-2%	-8%	-4%	10µM*
Cc1ccc(NC(=O)NCCN2C(=O)C3C4C=CC(C4)C3C2=O)cc1 (centres undefined)	4%	u	1%	9%	x
CCOC(=O)c1cc(-c2ccccc2)sc1NC(=O)C(C)Sc1nnnn1C (centres undefined)	-10%	10µM*	2%	8%	u
CC(=C/c1ccc(C(C)C)cc1)/C=N/NC(=O)c1ccncc1	1%	u	-1%	50%	13µM*
Cn1c[n+](C)cc1-c1ccc(/C(N)=N/O)cc1	1%	4.7µM*	-27%	4%	u
Cn1c(=O)[nH]c(=O)c2c1nc(N1CCOCC1)n2CCN1CCOCC1	11%	-11%	-35%	-2%	1.9µM*
Cc1ccc(S(=O)(=O)Cn2nnnc2C(c2ccccc2)N2CCN(c3ncccn3)CC2)cc1 (centres undefined)	13%	73%	-1%	-26%	9.3µM*
O=C(CCC1N=C2c3ccccc3N=C(SCC(=O)Nc3cccc(Cl)c3)N2C1=O)NCc1ccco1 (centres undefined)	x	x	-11%	x	x
COC(=O)C1CCN(C2CN(C3CCCCC3)S(=O)(=O)C2)CC1 (centres undefined)	x	x	x	12%	x
COc1ccc(S(=O)(=O)n2nc(-c3cc(OC)c(OC)c(OC)c3)cc2N)cc1OC	-25%	u	9%	-3%	u
O=C(O)c1ccc(-n2[nH]c3c(c2=O)CCCC3)cc1	2%	8%	35µM*	-17%	23%
CC1Oc2ccccc2OC1C(=O)Nc1ccccn1 (centres undefined)	-4%	10%	-21%	-5%	5.9µM*
COc1ccc(C2C(C(C)=O)=C(O)C(=O)N2c2cccnc2)cc1OC (centres undefined)	3%	39%	-18%	-10%	x
SMILES	NS1 function inh	Pf growth 96h	Sm TGR block	AMA1 RON2 block	Pf growth 48h
O=C1CCC(=O)N1c1ccccc1	9%	-42%	0%	-3%	-10%
COc1ccc(NC(=O)COC(=O)CCC2CCCCC2)cc1	x	x	x	3%	x
Cc1ccc(C2(c3ccccc3)NC(=O)N(CC(=O)NC3CCS(=O)(=O)C3)C2=O)cc1C (centres undefined)	x	-29%	1%	-5%[11.6 µM]	-12%
CCn1c(C)nc2cc(-c3nc4n(n3)Cc3ccccc3-4)ccc21	-14%	0.21µM*	0%	-3%	0.19µM*
Cc1cccc(C)c1N(CC(=O)Nc1cc(Cl)ccc1Oc1ccccc1)S(C)(=O)=O	-2%	u	2%	-2%	10µM*
COc1ccc(-c2cc(C(=O)Nc3c(Cl)cc(Cl)cc3Cl)c3ccccc3n2)cc1OC	16%	u	0%	-4%	13µM*
O=C(CCCN1C(=O)c2ccccc2C1=O)Nc1sc2c(c1C(=O)NCc1ccco1)CCC2	12%	-16%	40µM*	-8%	u
CN1CCN(CC(=O)N2c3ccccc3Sc3cc4ccccc4cc32)CC1	-4%	x	x	x	x
COC(=O)c1ccc2c(=O)n(CC3CCCO3)c(SCC(=O)Nc3ccccc3OC)nc2c1 (centres undefined)	-32%	56%	8%	7%	u
Cc1ccc(C(C)C)c(OCC(O)CNC2CCCC2)c1 (centres undefined)	2%	-15%	3%	-3%	5.2µM*
COC(=O)Cn1ccc2cc(S(=O)(=O)N3CCCCC3)ccc21	3%	5.9µM*	3%	-2%	17%
CN(CC(=O)NCCN1CCN(c2ccccc2)CC1)S(=O)(=O)c1ccc2c(c1)CCC(=O)N2	-8%	4.7µM*	0%	3%	x
C#CCOCCOCCOCCNc1nc(N2CCN(C(=O)CCCCCCCCCCNC(=O)[C@H](CCCCN)n3cc(C)nn3)CC2)nc(N2CCN(C(=O)CCCCCCCCCCNC(=O)[C@@H]([C@H](C)O)n3cc(C)nn3)CC2)n1	x	1.2µM*	-2%	-18%	2.1µM*
c1ccc(Nc2c(-c3c[nH]c4ccccc34)nc3ccccn23)cc1	x	x	8%	x	x
CCOC(=O)c1c(NC(=O)CN2C(=O)NC3(CCCCC3)C2=O)sc(C)c1-c1ccc(C)cc1	3%	9.3µM*	0%	-2%	15µM*
CCCCCCc1nc2nc(Cl)c(Cl)nc2[nH]1	x	x	x	-4%	x
COc1ccccc1-n1nnnc1SCC(=O)NCC1(N2CCOCC2)CCCCC1	x	u	-7%	-6%	u
Cc1cc(NC(c2ccc(Cl)cc2)c2ccc3cccnc3c2O)no1 (centres undefined)	-171%	0.33µM*	13µM*	-30%	x
CCOC(=O)[C@H]1[C@H]2COc3cc(OC)ccc3[C@@H]2N2C(=O)CN(Cc3ccco3)C(=O)[C@@]12C	x	-2%	18µM*	9%	u
c1ccc(CCn2nnnc2C(c2cccnc2)N2CCN(c3ccccc3)CC2)cc1 (centres undefined)	-57%	4%	2%	-2%	u
Cc1ccc(-n2ccc(-c3nn(-c4ccccc4)ccc3=O)n2)cc1	x	7.4µM*	-6%	-8%	u
CN1CCN(S(=O)(=O)c2cccc(C(=O)Nc3cc(C(N)=O)cc(C(N)=O)c3)c2)CC1	-13%	0%	2%	-1%	4%
Cc1cccc(N(CC(=O)NCc2ccc3c(c2)OCO3)C(=O)CCC(=O)Nc2ccccn2)c1	-20%	161%	-3%	-5%	13µM*
CCn1c(SCC(=O)Nc2nc(C)cs2)nnc1-c1ccoc1C	5%	3%	-11%	-8%	x
CCCCCNC(=O)CCn1c(=O)[nH]c2ccccc2c1=O	x	x	-4%	x	x

Screens as filed in PubChem.
